Source: PubChem BioAssay (EPA / NIEHS)
Where “and” joins values, the source holds several entries; their conditions need not be identical. Identical values can stand only once. Results filed as inconclusive are left out. A structure can be active in one record and inactive in another. Calls of active or inactive are those of the source. Rule for the calls, unless noted: active = hit-call score of the fitted dose curve at least 0.9, where 1 is the maximum; inactive = score below 0.9.

Tests used:
[1] = CCTE_Shafer_MEA_dev_correlation_coefficient_mean: CCTE's Neural Network Formation Assay for Mean Correlation Coefficient, Shafer Lab (AID 2284093);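 for AC50: well mean pairwise spike train correlation integrated as AUC over recording days 5 to 12; potency fitted for loss of correlation relative to DMSO vehicle wells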
Method in brief: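 Read-out: well-mean correlation coefficient of spike trains between electrode pairs, collapsed over four recording days as trapezoidal area-under-the-curve. Developing rat cortical neuron networks grown on MEAs received test chemical continuously from plating.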

[2] = UKN2_HCS_IMR90_neural_migration: University of Konstanz (UKN) Leist Lab Neural Crest Cell Migration Assay in human induced IMR90 Pluripotent Stem Cells (UKN2) (AID 2284204); details: actives raise or lower the signal
Method in brief: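 iPSC-derived IMR90 neural crest cells on PLO/laminin/fibronectin were seeded around silicone stoppers; after stopper removal, migration in N2-S medium with EGF and FGF ran 24 h before 24 h chemical exposure. Calcein-AM/Hoechst high-content imaging; bidirectional fit versus DMSO.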

[3] = IUF_NPC1b_proliferation_BrdU_72hr: Leibniz Research Institute for Environmental Medicine (IUF) 72-hour Neural Progenitor Cell Bromodeoxyuridine (BrdU) Proliferation Assay (NPC1b) (AID 2284207)
Method in brief: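 hNPC spheres (primary, GW 16-19 fetal cortex), single sphere/well, EGF+FGF medium; 72 h compound, no renewal; BrdU pulse last 16 h; luminescent ELISA; activity vs DMSO baseline; growth-factor withdrawal as positive control.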

[4] = IUF_NPC1a_proliferation_area_72hr: Leibniz Research Institute for Environmental Medicine (IUF) 72-hour Neural Progenitor Cell Proliferation Area Assay (NPC1a) (AID 2284208)
Method in brief: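 Read-out: increase in sphere area over 72 h by automated phase-contrast imaging, fitted in positive direction versus DMSO baseline. One hNPC sphere (0.25-0.35 mm) per well in EGF/FGF medium; growth-factor withdrawal served as positive control.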

[5] = IUF_NPC1_viability_72hr: Viability Assessment at 72 hours in the Leibniz Research Institute for Environmental Medicine (IUF) Neural Progenitor Cell Proliferation Assay (NPC1) (AID 2284209)
Method in brief: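 Human fetal-cortex neural progenitor spheres (0.25–0.35 mm, one per well) grown in EGF/FGF proliferation medium at 37C, pH 7.2-7.6, exposed 72 h without renewal; viability read as alamar blue resazurin-to-resorufin fluorescence relative to DMSO.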

[6] = CCTE_Mundy_HCI_Cortical_Synap_Neur_Matur_NeuriteSpotCountPerNeuriteLength: CCTE's Synaptogenesis and Neurite Maturation Assay in rat cortical cells for Neurite Spot Count per Neurite Length, Mundy Lab (AID 2284210)
Method in brief: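 Rat primary cortical cultures, glia arrested with AraC at DIV 5, were dosed with media change at DIV 7 and fixed at DIV 12. Synaptophysin puncta per MAP2-labelled neurite length were quantified by high-content imaging versus DMSO.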

[7] = CCTE_Mundy_HCI_Cortical_Synap_Neur_Matur_BPCount: CCTE's Synaptogenesis and Neurite Maturation Assay in rat cortical cells for Branch Point Count, Mundy Lab (AID 2284211)
Method in brief: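 Branch point number is quantified by automated imaging of fluorescently labelled neurites and synapses in rat primary cortical neurons exposed from DIV 7 to DIV 12. Activity is analysed relative to DMSO negative control.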

[8] = CCTE_Mundy_HCI_Cortical_NOG_NeuriteCount: CCTE's Neurite Outgrowth Assay in rat cortical cells for Neurite Count, Mundy Lab (AID 2284212);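 note: cells fixed about two days after chemical exposure began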
Method in brief: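 Neurite number per cell from high-content imaging of betaIII-tubulin immunostaining, with Hoechst nuclear counterstain.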

[9] = CCTE_Mundy_HCI_Cortical_Synap_Neur_Matur_NeuriteLength: CCTE's Synaptogenesis and Neurite Maturation Assay in rat cortical cells for Neurite Length, Mundy Lab (AID 2284214)
Method in brief: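 Rat primary cortical cells were plated, treated with AraC at DIV 5 to arrest glial growth, then chemical-dosed with media change at DIV 7 through DIV 12. Fixed cells stained for MAP2, synaptophysin and Hoechst; neurite length quantified by high-content imaging.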

[10] = CCTE_Mundy_HCI_Cortical_Synap_Neur_Matur_NeuriteSpotCountPerNeuron: CCTE's Synaptogenesis and Neurite Maturation Assay in rat cortical cells for Neurite Spot Count per Neuron Count, Mundy Lab (AID 2284215)
Method in brief: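 Rat primary cortical cells received AraC at DIV 5, then chemicals with a media change at DIV 7, and were fixed at DIV 12. Synaptophysin puncta on MAP2-stained neurites per neuron were counted by high-content imaging, fitted relative to DMSO.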

[11] = CCTE_Mundy_HCI_Cortical_Synap_Neur_Matur_SynapseCount: CCTE's Synaptogenesis and Neurite Maturation Assay in rat cortical cells for Synapse Count, Mundy Lab (AID 2284218)
Method in brief: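 Rat primary cortical cells in 96-well plates received AraC at DIV 5 and were dosed with chemicals at DIV 7 with media change, through DIV 12 (288.33 h). Synapses per neuron counted by high-content imaging of MAP2/synaptophysin/Hoechst staining, versus DMSO baseline.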

[12] = CCTE_Mundy_HCI_hN2_NOG_NeuriteCount: CCTE's Neurite Outgrowth Assay in human hN2 cells for Neurite Count, Mundy Lab (AID 2284219; active = hit-call score of the fitted dose curve at least 0.9, where 1 is the maximum)
Method in brief: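 In this morphology assay, hNP1-derived neurons received test chemical 2 h post-plating and were fixed two days later in warm paraformaldehyde/sucrose containing Hoechst 33342. Neurites, labelled by rabbit anti-βIII-tubulin (1:800) and Alexa Fluor-488 (1:500), were counted automatically.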

[13] = CCTE_Mundy_HCI_hN2_NOG_NeuriteLength: CCTE's Neurite Outgrowth Assay in human hN2 cells for Neurite Length, Mundy Lab (AID 2284220; active = hit-call score of the fitted dose curve at least 0.9, where 1 is the maximum)
Method in brief: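 Using βIII-tubulin immunofluorescence and Hoechst nuclear counterstain, this component quantifies neurite length in hNP1-derived neurons.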

[14] = CCTE_Mundy_HCI_hN2_NOG_NeuronCount: CCTE's Neurite Outgrowth Assay in human hN2 cells for Neuron Count, Mundy Lab (AID 2284221; active = hit-call score of the fitted dose curve at least 0.9, where 1 is the maximum)
Method in brief: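 Read-out is the number of betaIII-tubulin-positive neurons imaged by automated high-content analysis, with DMSO as negative control.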

[15] = CCTE_Mundy_HCI_Cortical_Synap_Neur_Matur_NeuriteCount: CCTE's Synaptogenesis and Neurite Maturation Assay in rat cortical cells for Neurite Count, Mundy Lab (AID 2284222)
Method in brief: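 Chemical exposure runs DIV 7–12 in rat cortical cultures, glia suppressed by AraC at DIV 5; measurement is at DIV 12. Imaging-derived neurite counts are fitted against DMSO baseline.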

[16] = CCTE_Mundy_HCI_hNP1_Pro_ResponderAvgInten: CCTE's Proliferation Assay in human neuroprogenitor cells, Mundy Lab (AID 2284224; active = hit-call score of the fitted dose curve at least 0.9, where 1 is the maximum;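 note: human neural progenitor cells hNP1 derived from WA09 embryonic stem cells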)
Method in brief: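 Human neuroprogenitors (hNP1, WA09 lineage) receive test chemical after 40 to 44 hours of attachment. A four-hour BrdU pulse begins twenty hours later, followed by fixation and high content imaging; signal is referenced to DMSO controls.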

[17] = TAMU_PeakParms_SingleDonor1434_Chronotropy: Texas A&M University (TAMU) 1.5-hr Human Induced Pluripotent Stem Cell (iPSC)-derived Cardiomyocytes Calcium (Ca+2) Flux Assay for Cardiotoxicity: Chronotropy (changes in peak frequency) (AID 2284217); details: actives raise or lower the signal
Method in brief: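 Beat frequency of single-donor iPSC cardiomyocytes was recorded through a calcium-sensitive dye 1.5 hours after exposure to four concentrations up to 100 uM. An EC05 point of departure was derived.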

[18] = UKN4_HCS_LUHMES_neurite_outgrowth: University of Konstanz (UKN) Leist Lab Neurite Outgrowth Assay in human LUHMES cells (UKN4) (AID 2284206); details: actives raise or lower the signal
Method in brief: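 LUHMES neuronal precursors differentiated 2 days, replated without cAMP/GDNF, then exposed to chemicals for 24 h. Neurite area imaged by high-content microscopy after calcein-AM staining; Hoechst H-33342 marks viability. Bidirectional fit versus DMSO.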

Measured: AC50

CCCSP(=O)(OCC)SCCC
active: [1] 15.8 µM and 20.4 µM
not listed: [17] | [18]
inactive: all other assays above

CC(C)=CC1C(C(=O)OCN2C(=O)C3=C(CCCC3)C2=O)C1(C)C (stereo not drawn)
inactive: [1]

CCCCSP(=O)(SCCCC)SCCCC
inactive: [2] | [4] | [6] | [15]
active: [1] 29.6 µM and 35 µM | [3] 87.2 µM | [6] 14 µM | [7] 50 µM and 14 µM | [8] 77.8 µM and 49.9 µM | [9] 50 µM and 14.2 µM | [10] 66.3 µM and 12.9 µM | [11] 73.5 µM and 15.5 µM | [15] 16.1 µM | [16] 50 µM and 74.1 µM

CCCSP(=O)(OCC)Oc1ccc(Br)cc1Cl (stereo not drawn)
inactive: [1] | [6] | [7] | [8] | [9] | [10] | [11] | [14] | [15]

S=C1NCCN1
not listed: [2] | [12] | [13] | [14] | [17] | [18]
inactive: all other assays above

COP(=O)(OC)C(O)C(Cl)(Cl)Cl (stereo not drawn)
inactive: [3] | [4] | [5] | [6] | [8] | [15]
active: [1] 31.7 µM and 15 µM | [7] 26.8 µM | [9] 36.9 µM | [10] 50 µM | [11] 50 µM | [16] 50 µM

CCOP(=O)(OCC)Oc1cc(C)nc(C(C)C)n1
not listed: [12] | [13] | [14] | [17] | [18]
inactive: all other assays above

CCOP(=S)(OCC)Oc1ccc([N+](=O)[O-])cc1
inactive: [1] | [17] | [15]
active: [6] 20.9 µM | [7] 2.98 µM | [8] 23.7 µM | [9] 15 µM | [10] 15 µM | [11] 15 µM

COP(=O)(NC(C)=O)SC (stereo not drawn)
not listed: [2] | [14] | [16] | [17] | [18]
inactive: all other assays above

CCOC(=O)CC(SP(=O)(OC)OC)C(=O)OCC (stereo not drawn)
active: [5] 1.06 µM
not listed: [14] | [16] | [17]
inactive: all other assays above

C[N+]1(C)CCCCC1
not listed: [2] | [12] | [13] | [14] | [16] | [17] | [18]
inactive: all other assays above

CC(=NC#N)N(C)Cc1ccc(Cl)nc1
active: [3] 0.385 µM
not listed: [12] | [13] | [14] | [17]
inactive: all other assays above

CCOP(=S)(OCC)SCCSCC
not listed: [2] | [12] | [13] | [14] | [17] | [18]
inactive: all other assays above

CCOP(=S)(OCC)Oc1cc(C)nc(C(C)C)n1
active: [1] 50 µM | [7] 50 µM | [9] 50 µM
inactive: [1] | [3] | [4] | [5] | [6] | [8] | [10] | [11] | [15] | [16]

CCOP(=O)(SC(C)CC)N1CCSC1=O (stereo not drawn)
not listed: [2] | [3] | [4] | [5] | [16] | [17] | [18]
inactive: all other assays above

C=C(C)[C@H]1Cc2c(ccc3c2O[C@@H]2COc4cc(OC)c(OC)cc4[C@@H]2C3=O)O1
inactive: [3] | [5] | [17]
active: [1] 14.5 nM and 16.1 nM | [3] 0.0427 µM | [4] 756 nM and 41.6 nM | [5] 0.329 µM | [8] 0.053 µM
